The whole screen tested about 410,000 compounds, of which about 5,000 (1.2%) were called active. Roughly 13% stayed inconclusive and do not appear here. This is one part of a sample in which actives are shown more often than they occur. A number with no mark means an inactive call. The call rests on the fitted dose curve; in most records, active means well fitted inhibition curve with a large enough effect; inconclusive means small, poorly fitted or top-dose-only effect; inactive means no such curve, though single readings can be large or run the other way.
On the % scale 0 is the no-effect control and ±100 the full control effect; potency means the concentration at half of the fitted maximal effect.

The nature of the test: qHTS for Inhibitors of TGF-b. Further: nearly all actives have a fitted effect of over 65% in size. The note with it: HepG2 CAGA-GFP TGF-b/SMAD3 reporter, GFP fluorescence, 18 h, TGF-beta stimulated, 500 pg/mL final; series mostly up to 46.1 µM; activity, negative = inhibition: at the top concentration. The procedure, abridged: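 Read-out: total well GFP (ex488/em500-530) summed from mean per-cell fluorescence. Cells: HEPG2 CAGA-GFP, 1% FBS DMEM, 18 h at 37 degrees C with 500 pg/mL final TGF-beta. Unstimulated wells served as the full-inhibition control; stimulated DMSO wells = 0%.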
Background: Quantitative high-throughput screening tests each substance at several concentrations.
For `Cc1ccc(NC(=O)CSc2nc3c([nH]c4ccccc43)c(=O)n2-c2ccccc2)c(C)c1`, the “activity, negative = inhibition” value is -16.8%.
On to `CN(NS(=O)(=O)c1cccs1)c1ncc(C(F)(F)F)cc1Cl`, for which the “activity, negative = inhibition” value was -13%.
Regarding `Cc1nc(SCC(=O)Nc2ccc(C(=O)O)cc2)n[nH]1`, the “activity, negative = inhibition” value is -24.3%.
Consider `O=C(Cc1ccccc1)NNC(=O)C1CCN(c2ncccn2)CC1`, for which the “activity, negative = inhibition” value is 2.56%.
Turning to `CC1(C)CC(=O)c2cc(C(=O)NCc3ccccc3)c(=O)[nH]c2C1`, the “activity, negative = inhibition” value is 2.07%.
As for `O=C(OCC(=O)N1CCN(C(=O)c2ccco2)CC1)c1c(Cl)cccc1Cl`, the “activity, negative = inhibition” value is -17.9%.
Turning to `Cc1cccc(C)c1-n1ncc(C(=O)NCCCN2CCCCC2)c1C1CCN(C(=O)OC(C)(C)C)CC1`, the “activity, negative = inhibition” value is -1.79%.
For `COc1ccccc1NC(=S)NC(=O)C(C)C`, the “activity, negative = inhibition” value is -9.88%.
For the compound `COc1ccc(-n2c(=O)c3ccccc3n(Cc3ccccc3Cl)c2=O)cc1`, the “activity, negative = inhibition” value is -14.6%.
For the compound `CCOC(=O)c1cccc(NS(=O)(=O)c2cn(C)c(C)n2)c1`, the “activity, negative = inhibition” value is 1.9%.
`COc1ccc2c(c1)c(=Cc1ccc(N(C)C)cc1)c1cc(-c3ccccc3)[n+](C)n12`: the Potency is 5.01 µM (active).
As to `CCOC(=O)Cn1c(=O)n(C2CCCCC2)c2nc(-c3cccc(OC)c3)nc(C(N)=O)c21`, the “activity, negative = inhibition” value was 1.49%.
For the compound `COc1ccccc1CNS(=O)(=O)c1ccc2c(c1)NC(=O)CS2`, the “activity, negative = inhibition” value is -3.83%.
The same measure, in the same setting: to `CCC1(C)CC(=O)c2c(ccc3oc(C(=O)Nc4ccc(C(C)=O)cc4)c(C)c23)O1` (stereo unspecified) belongs 3.5%.
Consider `COc1ccc(-c2onc(C)c2-c2ccc3c(c2)OCCO3)c(O)c1`, for which the Potency is 15.8 µM (active).
Take `C#CCOc1ccc(C2CC(=O)Nc3c2c(C)nn3-c2nc(C)cc(C)n2)cc1` (stereo unspecified): the “activity, negative = inhibition” value is -1.64%.
`CC1CC2=C(CC1/C=N/NC(N)=S)C(C)(C)CCC2` (stereo unspecified): the Potency is 10 µM (active).
For the compound `Cc1c(Cl)cccc1NC(=O)C1CCCN(C(=O)c2cnn(-c3ccccc3)c2-n2cccc2)C1` (stereo unspecified), the Potency was 12.6 µM (active).
For `Cc1nc2ccccn2c(=O)c1NC(=O)c1c(F)cccc1F`, the “activity, negative = inhibition” value is -43.5%.
Take `O=S(=O)(c1ccc(C2CCCCC2)cc1)N1CCN(c2ccc(Cl)c(Cl)c2)CC1`: the “activity, negative = inhibition” value is 4.43%.
For the compound `Cc1ccc(S(=O)(=O)NCc2nc3nc(C)cc(C)n3n2)cc1`, the “activity, negative = inhibition” value is 18.1%.
For `COC(=O)c1nc(NC(=O)c2ccc(C(C)(C)C)cc2)n[nH]1`, the “activity, negative = inhibition” value is -3.02%.
`O=S1(=O)CC(N2CCC(Cc3ccccc3)CC2)CN1Cc1ccccc1` (stereo unspecified): the “activity, negative = inhibition” value was -44.1%.
On to `CCOCCc1nn2c(=O)cc(COC(=O)CNC(=O)c3ccc(C(C)(C)C)cc3)nc2s1`, for which the “activity, negative = inhibition” value is -31.7%.
Take `Cc1nc2nc(SCC(=O)NC3CCC(C)CC3)nn2c(C)c1Cc1ccccc1Cl` (stereo unspecified): the “activity, negative = inhibition” value was -30.1%.
Same read-out and setting: then `CN(C)c1ccc(/C=C/C=C/c2ccnc3ccccc23)cc1`, with 63%; and `Cc1ccc(NC(=O)c2cccnc2C(=O)Nc2ccc(C)cc2)cc1`, with -10.9%.
Still for that read-out and setting: to `O=C(CCc1ccc(O)cc1)NN=Cc1cc(Br)ccc1O` belongs -15.4%.
In the case of `CC(=O)c1cccc(NC(=O)c2nc(-c3ccccc3)n(-c3cccc(C)c3)n2)c1`, the “activity, negative = inhibition” value was -25.9%.
`CCn1c(CNC(=O)C23CC4CC(CC(C4)C2)C3)nnc1SCC(=O)Nc1ccc(OC)cc1`: the “activity, negative = inhibition” value was -22.1%.
Consider `COc1ccc(OC)c(NC(=O)C2CCN(S(=O)(=O)c3ccc(C)cc3)CC2)c1`, for which the “activity, negative = inhibition” value was -3.47%.
Consider `CN1CCN(c2ccc([N+](=O)[O-])c(Sc3nc4ccccc4[nH]3)c2)CC1`, for which the “activity, negative = inhibition” value is 4.28%.
As to `OC[C@@H]1O[C@H](n2cnc3c(SCc4ccccc4)ncnc32)[C@H](O)[C@H]1O`, the “activity, negative = inhibition” value is -27.6%.
Regarding `CC(=O)c1ccc(NC(=O)Nc2ccc([N+](=O)[O-])cc2C)cc1`, the “activity, negative = inhibition” value is 3.93%.
Regarding `Cc1onc(-c2c(F)cccc2Cl)c1C(=O)Nc1cccc(S(=O)(=O)N2CCCCC2)c1`, the “activity, negative = inhibition” value was 5.34%.
Consider `CC1(C)Cc2ccccc2-c2c[nH]c(=O)n21`, for which the “activity, negative = inhibition” value is -12.4%.
In the case of `Cc1oc2cc(Br)c(O)c(Br)c2c1C(=O)c1ccccc1`, the “activity, negative = inhibition” value was -23%.
Regarding `COc1ccc(Cn2c(C(=O)O)c(CNCc3cccc(OC)c3)c3ccc(C)cc32)cc1`, the “activity, negative = inhibition” value is 24.5%.
As to `Fc1cccc(Cc2c(-c3ccc(Cl)cc3)nc3ccc(Cl)cn23)c1`, the “activity, negative = inhibition” value was -4.59%.
As for `CC(C)(C)c1ccc(C(=O)C[n+]2cccc3cc(Cl)ccc32)cc1`, the “activity, negative = inhibition” value is -12.3%.
Still for that read-out and setting: to `CN1C(=O)c2[nH]nc(-c3ccc(F)cc3)c2C1c1ccccn1` (stereo unspecified) belongs -0.168%; to `Cc1cccc(NC(=O)Cn2c(C(F)(F)F)nc3ccccc32)c1C`, -19.4%.
As for `COC(=O)c1c(NC(=O)c2cc(=O)c3c(C)cc(C)cc3o2)sc2c1CCCC2`, the “activity, negative = inhibition” value was 5.83%.
In the case of `CCc1ccc(CNC(=O)c2cc3cc4ccc(OC)cc4nc3o2)cc1`, the “activity, negative = inhibition” value is 1.92%.
Take `CCOC(=O)C1=CC[C@@H](c2ccccc2)N(S(=O)(=O)c2ccc(C)cc2)[C@H]1c1cccc(OC)c1`: the “activity, negative = inhibition” value is -9.22%.
`O=C(CCl)Nc1ccc(Sc2ccc(NC(=O)CCl)cc2)cc1`: the Potency was 10 µM (active).
`COc1ccc(C(=O)NCC(=O)N/N=C/c2ccc([N+](=O)[O-])s2)cc1OC`: the Potency is 11.2 µM (active).
For `O=C(c1ccc(S(=O)(=O)N2CCCC2)cc1)N1CCN(c2ccccc2F)CC1`, the “activity, negative = inhibition” value is -7.28%.
As for `Cc1cccc(-n2ncc(C(=O)N3CCc4ccccc4C3)c2C2CCN(C(=O)OC(C)(C)C)CC2)c1`, the “activity, negative = inhibition” value is 2.06%.
On the same count and under the same terms, then `CCCN(CCC)CCCNC(=O)Cn1ncc2c3ccccc3n(Cc3ccccc3)c2c1=O`, with 1.04%.
Take `CCOC(=O)C1CCN(C(=O)CSc2c3c(nc4ccc(Cl)cc24)CCCC3)CC1`: the Potency is 15.8 µM (active).
For `O=C(NCCc1ccccc1)C(=O)NCC(c1ccco1)S(=O)(=O)c1ccccc1` (stereo unspecified), the “activity, negative = inhibition” value is 5.98%.
As for `COc1ccc(-c2cn3nc(N4CCC(C(=O)Nc5cccc(C)c5C)CC4)sc3n2)cc1`, the “activity, negative = inhibition” value was 0%.
The same measure, in the same setting: then `CCOC(=O)C1CCCN(CC(=O)Nc2cc(C)c3c(=O)oc4ccccc4c3n2)C1` (stereo unspecified), with -2.9%; and `CCS(=O)(=O)N1CCc2cc(C(=O)NCc3ccc(C)cc3)ccc21`, with 1.67%; and `COC(=O)c1cc(Oc2ccc(S(=O)(=O)N3CCOCC3)cc2[N+](=O)[O-])cc(C(=O)OC)c1`, with -15.1%.
On to `Brc1ccc2nc(-c3ccccc3)c(Cc3ccccc3)n2c1`, for which the Potency was 12.6 µM (active).
As for `Cc1ccc(C2C=C(c3ccc(Cl)cc3)Nc3nc(NC(=O)CCC(=O)O)nn32)cc1` (stereo unspecified), the “activity, negative = inhibition” value is 26.6%.
For `CC(=O)N(CN1C(=O)C2CC=CCC2C1=O)c1cccc(Cl)c1` (stereo unspecified), the “activity, negative = inhibition” value is -19.6%.
Consider `O=C(NC1CC(=O)N(c2ccc(F)cc2)C1)c1cccs1` (stereo unspecified), for which the “activity, negative = inhibition” value was -3.09%.
In the case of `Cc1onc(-c2c(F)cccc2Cl)c1C(=O)N(C)CC(=O)Nc1cccc(F)c1`, the “activity, negative = inhibition” value is -2.61%.
Same read-out and setting: then `CCOc1ccccc1C(=O)Nc1ccc(S(=O)(=O)N2CCCCC2c2cccnc2)cc1` (stereo unspecified), with 7.36%.
As for `COc1ccc(S(=O)(=O)NCCCCOc2ccc(Cl)cc2)cc1`, the Potency is 12.6 µM (active).
Regarding `CN(C)c1ccc(C=Nc2ccc(/C=C/c3ccnc4ccccc34)cc2)cc1`, the “activity, negative = inhibition” value was -9.54%.
Consider `Cc1ccc(Cl)cc1N(C)C(=O)C1CCCN(c2ncnc3onc(-c4ccc(F)cc4)c23)C1` (stereo unspecified), for which the Potency was 11.2 µM (active).
For `CCOC(=O)C1=C(c2ccccc2)N=C2SCC(=O)N2C1c1ccc(O)c(OC)c1` (stereo unspecified), the “activity, negative = inhibition” value is 2.21%.
